# The panel holds about 83,000 compounds, 20% with a hit somewhere; the sample as a whole holds those more often.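 For each line, cells grew in 96-well plates with the test compound present at a single concentration for 48 hours.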 Values without a mark were called inactive. Activity calls are given as the source filed them. The calls were made as follows: active = growth percent below 10; inactive = the rest.
# Test system: HL-60(TB) leukemia
# Experiment: NCI-60 one-dose screen, 48 h (100 = growth as untreated, 0 = no growth, -100 = all killed)
# Details: 10 µM unless noted
row,SMILES,growth
1,CC(C)c1ncc(CO)n1Cc1c(Cl)cccc1Cl,98.7%
2,C=CCN(/C=C1/C(=O)O[C@H](COC)[C@@]2(C)C1=C(O)C(=O)C1=C2[C@H](OC(C)=O)C[C@]2(C)C(=O)CC[C@@H]12)CC=C,5.66% (active)
3,COc1ccc2c(CCCCC(c3ccccc3)c3ccccc3)c3[n+](cc2c1OC)CCc1cc2c(cc1-3)OCO2,-35.5% (active)
4,O=C(CC(CC(=O)c1ccccc1)c1ccccc1O)c1ccccc1,96.8%
5,Nc1ncccc1O,51.6%
6,COc1cc(C2CC(c3cccc(Nc4ccncc4)c3)=NN2C(C)=O)cc(OC)c1OC (stereo not given),94.6%
7,COc1ccc(/C=C2\CN(C(=O)C(Cl)Cl)C/C(=C\c3ccc(OC)c(OC)c3)C2=O)cc1OC,-11.4% (active)
8,COc1ccc(CCN(CC(=O)N(CC(N)=O)C2CCC[C@@H]2OCc2ccccc2)C(=O)CN(C(=O)CN(CCc2ccc(Cl)cc2)C(=O)CN(C(=O)CN(C)Cc2ccccc2F)[C@H](C)C2CCCCC2)[C@H](C)C2CCCCC2)cc1OC (stereo not given in full),-24.4% (active)
9,O=C(Nc1nc2ccccc2s1)Nc1ccc([N+](=O)[O-])cc1Cl,78.8%
10,CC1(c2ccc3ccccc3c2)CCC(=O)O1 (stereo not given),92.7%
11,Clc1cccc(Cl)c1Cn1c(-c2cncs2)nc2ccccc21,56.6%
12,CCOC(=O)C(O)C(O)(c1ccccc1)c1ccccc1 (stereo not given),91.1%
13,C=C(C)[C@@H]1CC[C@]2(C)[C@H](C=CC3=C4C[C@@](C)(CO)CC[C@]4(C)CC[C@]32C)[C@@]1(C)CCCN,-58% (active)
14,CN(C)CCN1C(=O)c2cccc3c(-c4ccc(-c5nc6c7ccccc7c7ccccc7c6[nH]5)cc4)ccc(c23)C1=O,90.7%
15,Nc1nsc(C(=O)c2ccc(O)cc2)n1,92.4%
16,CN(C)CC1CCC(CN(C)C)C1=O (stereo not given),84.2%
17,C=CC(=O)Nc1ccc2ncnc(Nc3cccc(NS(=O)(=O)CCC)c3Cl)c2c1,80.7%
18,C=C(C)[C@@H]1CC[C@]2(C(=O)N3CCN(C)CC3)CC[C@]3(C)[C@H](CC[C@@H]4[C@@]5(C)CC[C@H](OC(=O)c6ccccc6C(=O)O)C(C)(C)[C@@H]5CC[C@]43C)[C@@H]12,106%
19,C=C(C)[C@@H]1CCC[C@]2(C(=O)N3CCN(C)CC3)CC[C@]3(C)[C@@H](CC[C@@H]4[C@@]5(C)CC/C(=N\NC(=O)c6ccncc6)C(C)(C)[C@@H]5CC[C@]43C)[C@@H]12,82.8%
20,Cc1cc(NC(=O)c2cccc(C(F)(F)F)c2)ccc1-n1ccc2c(NC(=O)c3ccccc3)nccc21,106%

row,SMILES,growth
1,CCOC(=O)Nc1ccc(-c2ccc3c(c2)NC(=O)/C3=C\c2ccc[nH]2)cc1,98.5%
2,CCNc1nc(O)c(/C=C2\C=Nc3ncccc32)s1,-22.4% (active)
3,O=C1C=C[C@]2(C[C@@H](c3cccc(C(F)(F)F)c3)O[C@@H](c3cccc(C(F)(F)F)c3)O2)O1,8.74% (active)
4,CC(C)c1ccc(S(=O)(=O)NC(=O)NC2CCCC2)cc1,90.8%
5,CCN(CC)CCCC(C)NC(=S)N/N=C(\C)c1ccccn1 (stereo not given),-3.79% (active)
6,CN1CCN(c2cc(Nc3cc(C4CC4)[nH]n3)nc(Nc3ccc(CC(=O)NCc4cccc(F)c4)cc3)n2)CC1,19.9%
7,c1ccc2c(c1)CCCc1nnc3nc4ccccc4n3c1-2,34.2%
8,COc1ccc(C2CC(c3cnccn3)=NN2)cc1OC (stereo not given),46.5%
9,CN1CCc2c(sc3nc4n(-c5ccc(Cl)cc5)c(=O)[nH]n4c(=O)c23)C1,89.3%
10,CC1(C)CCC[C@]23C(=O)O[C@](O)(C(=O)C4=C[C@@](C)(/C=C/CCCc5ccc6ccc7cccc8ccc5c6c78)CC[C@@]42O)[C@@H]13,-18.3% (active)
11,O=C(/C=C/c1cccc(Cl)c1)c1ccc(Nc2nc(Nc3ccc(F)cc3)nc(Nc3ccc(Cl)cc3)n2)cc1,52.8%
12,CCOc1ccc(NC(=O)c2ccoc2COc2ccccc2)cc1,100%
13,COc1ccc(/C(=N\N)C(=O)c2ccccc2)cc1 (tested in a mixture with another compound),77.8%
14,CC1(C)C2=C(C(=O)N1Cc1ccccc1)C(c1ccco1)N(C(=O)C1CCC1)CCN2 (stereo not given),99.1%
15,CC[C@]1(O)C[C@H]2CN(CCc3c([nH]c4ccccc34)[C@@](C(=O)OC)(c3cc4c(cc3OC)N(C=O)[C@H]3[C@@](O)(C(=O)OC)[C@H](OC(C)=O)[C@]5(CC)C=CCN6CC[C@]43[C@@H]65)C2)C1,-25.1% (active)
16,CC12CCC3c4ccc(O)cc4CCC3C1CCC2=O (stereo not given),79.4%
17,CC(=O)[C@H]1CC[C@H]2[C@@H]3CC[C@H]4CC=CC[C@]4(C)[C@H]3CC[C@]12C,69%
18,COc1cccc(N=CNc2cccc(OC)c2)c1,96.7%
19,O=c1[nH]c2cc(O)ccc2n2cc3c(F)cccc3c12,25.5%
20,COc1cc(/C=C2\CCCC3=C2NC(N)=NC3c2cc(OC)c(OC)c(OC)c2)cc(OC)c1OC (stereo not given),-7.5% (active)
